Bioassay records from PubChem.
Abeta rescue: restores growth of yeast expressing A-beta42 peptide. Potency, µM (highest dose often 46.1 µM), usual class: activators. hit rate 0.063% among 410,000. AID 1347071. yeast expressing A-beta42, growth rescue, OD600, 48 h; response scale: 0% DMSO, 100% iron-clioquinol control; also: nearly all actives have a fitted effect of over 55% in size
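Yeast growth medium received pinned compounds, then yeast cells expressing toxic A-beta were added; plates incubated at 30 C for 48 hr. Growth read as absorbance at 600 nm, normalized to DMSO and equimolar FeCl3 plus clioquinol controls.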
TDP43 rescue: inhibitors of TDP-43 toxicity in yeast | AID 652104 | hit rate 1.8% among 410,000 | TDP-43 expressing yeast growth rescue, BacTiter-Glo, 24 h | Potency, µM (series often up to 46.1 µM), for the others: at the highest dose growth rescue (activation), hits mostly activators; also: % of control where 0% means no effect; nearly all actives have a fitted effect of over 50% in size
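Readout is BacTiter-Glo luminescence of cell growth, so inhibitors register as activators. TDP-43-expressing yeast at OD600=0.02 in galactose medium, after raffinose pregrowth to mid-log, were incubated with compound for 24 hr at 30 deg C.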
FUS yeast rescue: suppressors of FUS proteinopathy in yeast; S. cerevisiae FUS-expressing, growth rescue, OD600, 24 h; hit rate 0.24% among 390,000; Potency, µM (series often up to 76.6 µM), most hits filed as activators; AID 1347120;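 also: plate controls were DMSO vehicle for no effect and reference control for full effect; nearly all actives have a fitted effect of over 55% in size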
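Restored growth of FUS-toxic S. cerevisiae, read as 600 nm absorbance after 24 h at 30C in galactose medium (starting OD 0.005). Controls CP55940 and DMSO.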
Mito fusion act: mitochondrial division inhibition or fusion activation; S. cerevisiae fusion-defective mutant growth rescue, CellTiterGlo 48 h; Potency, µM (titrated, usually from 46.1 µM), inactives show at the highest dose growth rescue (activation), usual class: activators; hit rate 0.23% among 320,000; also: % of control where 0% means no effect; nearly all actives have a fitted effect of over 45% in size
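Temperature-sensitive fusion-defective S. cerevisiae (e.g. fzo1-1, mgm1-5) were grown with compound in YPEG medium (3% ethanol, 3% glycerol) for 48 hours at 37C. Growth rescue was measured as viability by CellTiterGlo luminescence after 10 minutes at ambient.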
aSyn rescue: inhibitors of alpha-synuclein toxicity in yeast. Yeast expressing alpha-synuclein, growth rescue, BacTiter-Glo, 24 h. Potency, µM (highest dose often 46.1 µM), inactives show top-dose growth rescue (activation), most hits filed as activators. hit rate 0.14% among 370,000. AID 652106; also: % of control where 0% means no effect; nearly all actives have a fitted effect of over 65% in size
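Rescue of yeast growth: cells expressing toxic alpha-synuclein, induced in galactose at OD600 0.02, incubated with compound 24 h at 30 C. ATP luminescence quantified growth; inhibitors of toxicity appear as activators.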
The depositor's hits bear a star; [ ] = remark or other dose. Only some compounds are listed: those with a hit (about 2.2% of all), similar ones and a draw of the others. Calls follow the shape of the dose curve; as a rule, active = well fitted curve in the direction sought with a large enough effect; inconclusive = small, poorly fitted or top-dose-only effect, or another doubt; inactive = no such curve, though single readings can be large; an effect the other way counts as inactive or inconclusive. Potency is read from the fitted curve at half-maximal effect.

`O=C(O)c1ccc(CSc2nnc(-c3ccc(Cl)cc3)o2)cc1` gave Abeta rescue inactive, TDP43 rescue 17%, FUS yeast rescue inactive, Mito fusion act 7% and aSyn rescue -1%.
Screening COc1ccc([C@H]2CC(=O)C=C(c3ccc(C)c([N+](=O)[O-])c3)C2)cc1 returned Abeta rescue inactive, TDP43 rescue 35µM*, FUS yeast rescue inconclusive, Mito fusion act inconclusive and aSyn rescue 2%.
For CC(C)c1cc(C(C)C)c(S(=O)(=O)NC(c2ccccn2)C23CC2C3)c(C(C)C)c1 (stereo not given) the results were Abeta rescue inactive, TDP43 rescue 22µM*, FUS yeast rescue inconclusive and aSyn rescue inconclusive.
Cc1ccc(-n2c(C)cc(C(=O)CN3CCOCC3)c2C)cc1C was read as Abeta rescue inactive, TDP43 rescue -11%, FUS yeast rescue inactive, Mito fusion act 1% and aSyn rescue -6%.
`CCN1C(=O)[C@@H]2[C@@H](c3ccc(SC4CCCCC4)c(OC)c3)N3CCCC[C@@]3(C(=O)OC)[C@@H]2C1=O` gave Abeta rescue inactive, TDP43 rescue -22%, FUS yeast rescue 5µM* and aSyn rescue -1%.
Cc1c(NC(=O)C2CCCN(S(=O)(=O)c3ccc(C(C)(C)C)cc3)C2)c(=O)n(-c2ccccc2)n1C (stereo not given) was read as FUS yeast rescue inactive.
For COc1ccc2c(c1)C1=NN(/C(C)=C/C(C)=O)C(c3ccc(F)cc3)C1CC2 (stereo not given) the results were Abeta rescue inactive, TDP43 rescue 22µM*, Mito fusion act 9% and aSyn rescue 7%.
CC(C)c1ccc(NC(=O)C2C3C=CC(CC3)C2C(=O)O)cc1 (stereo not given) was read as Abeta rescue inactive, TDP43 rescue 13µM*, FUS yeast rescue inactive and aSyn rescue 3%.
O=C(Nc1cccc(-c2csc(Nc3ccc(Cl)cc3)n2)c1)c1cccc(C(F)(F)F)c1 was read as Abeta rescue inactive, TDP43 rescue 25µM*, FUS yeast rescue inactive, Mito fusion act -127% and aSyn rescue -22%.
Screening Cc1ccc(N2CC(NC(=O)c3ccc4c(c3)OCO4)CC2=O)cc1 (stereo not given) returned Abeta rescue inactive, TDP43 rescue inconclusive and FUS yeast rescue inactive.
Screening CCOC(=O)C1CCN(c2ncnc3c2[nH]c2cccc(OC)c23)CC1 returned Abeta rescue inactive, TDP43 rescue -14%, FUS yeast rescue 22µM*, Mito fusion act 1% and aSyn rescue 1%.
O=C(CSc1ccc2nnc(-c3cccnc3)n2n1)Nc1ccc(F)cc1 was read as Abeta rescue inactive, TDP43 rescue 1%, FUS yeast rescue inactive, Mito fusion act 0% and aSyn rescue 2%.
`CC1CN(S(=O)(=O)c2cccc(-c3cn4ccccc4n3)c2)CC(C)O1` (stereo not given) gave Abeta rescue inactive, TDP43 rescue -19%, FUS yeast rescue inactive, Mito fusion act 2.8µM* and aSyn rescue -5%.
For COC(=O)c1cc(-c2cnc(OC)nc2OC)c(=O)n2c1CCC2 the results were FUS yeast rescue inactive.
Screening COc1ccccc1C=C1SC(=S)NC1=O returned Abeta rescue inactive, TDP43 rescue -15% and aSyn rescue -7%.
`COc1cccc(NC(=O)c2cc(CN3CCOCC3)on2)c1` gave Abeta rescue inactive, TDP43 rescue 9% and FUS yeast rescue inactive.
`O=C(COc1ccc2c(c1)CCC2)NCc1cccc(Cl)c1` gave Abeta rescue inactive, TDP43 rescue 20µM*, FUS yeast rescue inactive, Mito fusion act -1% and aSyn rescue 0%.
`COC(=O)[C@]12C[C@H](CC(=O)NCC34CC5CC(CC(C5)C3)C4)C(=O)N(Cc3cccc4ccccc34)C1=C[C@H](C1CCCC1)O[C@@H]2C` gave FUS yeast rescue inactive.
`CN(Cc1cc(Cl)cc(Cl)c1)CC(C(=O)c1ccccc1)c1ccccc1` (stereo not given) gave Abeta rescue inactive, TDP43 rescue 13µM* and aSyn rescue 26%.
For CCCCc1ccc(-n2nc3cc(C)c(NC(=O)Cc4ccccc4)cc3n2)cc1 the results were Abeta rescue inactive, TDP43 rescue -3% and FUS yeast rescue inactive.
For COc1ccc(C(=O)NC(=S)Nc2ccccc2N2CCCCC2)cc1[N+](=O)[O-] the results were Abeta rescue inconclusive, TDP43 rescue 16µM*, FUS yeast rescue inconclusive, Mito fusion act 15% and aSyn rescue -1%.
`Cc1cnc(C=O)c2cccc([N+](=O)[O-])c12` gave Abeta rescue inactive, TDP43 rescue 20µM*, FUS yeast rescue inactive and aSyn rescue 14%.
Screening CCC(=O)N1CCN(c2ccc(NC(=O)c3ccc4c(c3)OCCO4)cc2)CC1 returned Abeta rescue inactive, TDP43 rescue -24%, FUS yeast rescue inactive, Mito fusion act 0% and aSyn rescue -5%.
Screening CCn1c(SCc2ccc(F)cc2Cl)nnc1-c1nonc1NC(C)=O returned Abeta rescue inactive, TDP43 rescue 4%[9.22 µM] and FUS yeast rescue inactive.
`Cc1nn(-c2ccccc2)c2sc(C(=O)NC3CCCCCC3)cc12` gave FUS yeast rescue inactive.
`C#CCNC(=O)C1=C[C@@H](c2csc3ccccc23)C[C@@H](OCc2ccc(CO)cc2)O1` gave Abeta rescue inactive, TDP43 rescue 25µM*, FUS yeast rescue inactive, Mito fusion act -5% and aSyn rescue 8%.
CCCC[C@@H]1Cc2[nH][nH]c(=O)c2[C@H](c2cccc3ccccc23)O1 was read as Abeta rescue inactive, TDP43 rescue 11µM*, FUS yeast rescue inactive and aSyn rescue -1%.
Screening CCC(=O)N(C)C[C@@H]1[C@H](c2ccc(C3=CCCCC3)cc2)[C@H](CO)N1C(=O)CC returned FUS yeast rescue inactive.
`Cc1c(C(=O)NCc2cccc(Cl)c2)sc2nc[nH]c(=O)c12` gave Abeta rescue inactive, TDP43 rescue 5% and FUS yeast rescue inactive.
For O=C(Cn1nnc(-c2ccncc2)n1)Nc1ccc(F)cc1F the results were FUS yeast rescue inactive.
For Nc1[nH]c(C(=O)c2ccc(Br)cc2)c(-c2ccc(Br)cc2)c1C(=O)N1CCCCC1 the results were FUS yeast rescue inactive.
`CCOC(=O)C1CCN(C(=O)c2cc3ccc(OC)cc3[nH]2)CC1` gave Abeta rescue inactive, TDP43 rescue 26%, FUS yeast rescue inactive, Mito fusion act -8% and aSyn rescue -3%.
Screening CC(C)(C)C(=O)Nc1ccccc1C(=O)Nc1cc(Cl)ccc1Cl returned Abeta rescue inactive, TDP43 rescue 22µM*, FUS yeast rescue inactive, Mito fusion act 7% and aSyn rescue -1%.
